In PubChem BioAssay (NCATS):
Several values for one entry are separate records, joined by “and”; a condition that tells them apart may be missing. Identical values can stand only once. Records with an inconclusive call do not appear. Entries that show only a call come without a potency. Activity calls are given as the source filed them. Unless noted, calls follow the shape of the dose curve; as a rule, active = well fitted curve in the direction sought with a large enough effect; inconclusive = small, poorly fitted or top-dose-only effect, or another doubt; inactive = no such curve, though single readings can be large; an effect the other way counts as inactive or inconclusive.

Experiments:
[1] = molecular target: Glucocorticoid receptor (Homo sapiens) (UniProt P04150); assay: qHTS assay for small molecule antagonists of glucocorticoid receptor signaling (AID 588533; active = well fitted inhibition curve with a large enough effect in the signal ratio, with a control signal flat, not every such curve was filed as active; the % refers to the signal ratio;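 also: cells stimulated with 2 nM dexamethasone as agonist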)
Chain of Glucocorticoid receptor (Homo sapiens) (P04150 whole entry, looked up): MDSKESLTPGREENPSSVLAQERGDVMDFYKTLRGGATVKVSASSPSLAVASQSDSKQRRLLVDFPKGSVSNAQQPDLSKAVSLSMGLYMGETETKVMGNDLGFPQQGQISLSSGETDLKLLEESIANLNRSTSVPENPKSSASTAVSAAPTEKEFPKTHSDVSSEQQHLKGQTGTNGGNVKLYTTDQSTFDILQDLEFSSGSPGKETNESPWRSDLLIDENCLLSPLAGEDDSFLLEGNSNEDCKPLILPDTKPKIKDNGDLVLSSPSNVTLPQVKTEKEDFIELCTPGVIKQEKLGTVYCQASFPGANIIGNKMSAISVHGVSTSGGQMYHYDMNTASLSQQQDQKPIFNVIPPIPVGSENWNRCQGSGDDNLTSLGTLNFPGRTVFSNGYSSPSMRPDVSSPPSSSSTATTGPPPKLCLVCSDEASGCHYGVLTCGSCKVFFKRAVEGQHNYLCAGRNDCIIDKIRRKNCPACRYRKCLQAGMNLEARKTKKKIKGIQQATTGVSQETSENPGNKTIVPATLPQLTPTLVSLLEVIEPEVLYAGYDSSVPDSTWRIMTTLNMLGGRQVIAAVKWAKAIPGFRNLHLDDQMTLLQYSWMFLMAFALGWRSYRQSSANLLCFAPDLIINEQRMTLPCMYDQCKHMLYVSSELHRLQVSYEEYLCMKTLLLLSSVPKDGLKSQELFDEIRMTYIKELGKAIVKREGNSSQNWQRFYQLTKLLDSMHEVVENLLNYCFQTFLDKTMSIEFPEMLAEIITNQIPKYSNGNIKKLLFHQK
In short: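 Antagonist-mode qHTS: compound titrations added to GRE-bla HeLa cells, then dexamethasone 2 nM final; 18 h, 37 C. CCF4 FRET fluorescence normalized to dexamethasone and DMSO; IC50 from Hill fit.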

[2] = molecular target: Vitamin D3 receptor (Homo sapiens) (UniProt P11473); assay: qHTS assay for small molecule agonists of vitamin D receptor signaling (AID 588543; calls by dose curve)
Chain of Vitamin D3 receptor (Homo sapiens) (P11473 whole entry, looked up): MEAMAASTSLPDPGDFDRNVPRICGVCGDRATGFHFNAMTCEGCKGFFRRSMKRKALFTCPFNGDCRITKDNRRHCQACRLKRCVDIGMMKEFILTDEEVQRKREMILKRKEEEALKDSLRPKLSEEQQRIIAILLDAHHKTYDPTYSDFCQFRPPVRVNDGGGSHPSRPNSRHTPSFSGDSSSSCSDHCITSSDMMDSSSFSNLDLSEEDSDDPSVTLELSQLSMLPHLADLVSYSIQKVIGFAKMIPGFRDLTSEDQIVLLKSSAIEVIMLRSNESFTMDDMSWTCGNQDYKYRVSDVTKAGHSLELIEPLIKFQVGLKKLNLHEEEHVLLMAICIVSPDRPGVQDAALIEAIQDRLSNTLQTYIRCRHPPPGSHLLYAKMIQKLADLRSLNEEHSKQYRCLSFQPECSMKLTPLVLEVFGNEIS
In short: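 β-lactamase reporter, VDR-UAS-bla HEK293T, agonist mode. Cells plated 5 h at 37 °C, compound titration 16 h at 37 °C, CCF4 dye 2 h RT, ratio 460/530 nm. Hill fit → EC50, efficacy vs 50 nM 1α,25-(OH)2D3.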

[3] = molecular target: Thyroid hormone receptor beta (Homo sapiens) (UniProt P10828); assay: qHTS assay for small molecule agonists of thyroid hormone receptor beta signaling (AID 588545; calls by dose curve)
Chain of Thyroid hormone receptor beta (Homo sapiens) (P10828 whole entry, looked up): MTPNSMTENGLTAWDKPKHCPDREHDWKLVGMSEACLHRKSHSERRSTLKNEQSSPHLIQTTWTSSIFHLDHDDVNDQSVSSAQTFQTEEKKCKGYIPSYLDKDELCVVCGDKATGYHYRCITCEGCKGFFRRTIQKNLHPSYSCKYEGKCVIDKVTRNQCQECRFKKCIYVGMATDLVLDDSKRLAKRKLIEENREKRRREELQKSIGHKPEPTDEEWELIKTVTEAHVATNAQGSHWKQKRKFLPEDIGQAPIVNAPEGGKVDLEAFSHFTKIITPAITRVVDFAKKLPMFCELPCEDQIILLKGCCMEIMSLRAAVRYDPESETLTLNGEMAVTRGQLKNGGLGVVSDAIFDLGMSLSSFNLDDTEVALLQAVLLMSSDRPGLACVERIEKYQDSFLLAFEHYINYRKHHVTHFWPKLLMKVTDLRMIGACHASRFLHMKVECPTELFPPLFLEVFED
In short: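 Stimulation of a TR-driven beta-lactamase reporter was quantified in GripTite HEK 293 cells. Compound series ran for 18 hrs; curves were normalized to T3 and DMSO controls and fitted to yield EC50.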

[4] = molecular target: Voltage-gated inwardly rectifying potassium channel KCNH2 (Homo sapiens) (UniProt Q12809); assay: qHTS Assay for Small Molecule Inhibitors of the Human hERG Channel Activity (AID 588834);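 also: lower thallium flux fluorescence means stronger hERG block; nearly all actives have a fitted effect of over 50% in size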; also: potency is read from the fitted curve at half-maximal effect
Chain of Voltage-gated inwardly rectifying potassium channel KCNH2 (Homo sapiens) (Q12809 whole entry, looked up): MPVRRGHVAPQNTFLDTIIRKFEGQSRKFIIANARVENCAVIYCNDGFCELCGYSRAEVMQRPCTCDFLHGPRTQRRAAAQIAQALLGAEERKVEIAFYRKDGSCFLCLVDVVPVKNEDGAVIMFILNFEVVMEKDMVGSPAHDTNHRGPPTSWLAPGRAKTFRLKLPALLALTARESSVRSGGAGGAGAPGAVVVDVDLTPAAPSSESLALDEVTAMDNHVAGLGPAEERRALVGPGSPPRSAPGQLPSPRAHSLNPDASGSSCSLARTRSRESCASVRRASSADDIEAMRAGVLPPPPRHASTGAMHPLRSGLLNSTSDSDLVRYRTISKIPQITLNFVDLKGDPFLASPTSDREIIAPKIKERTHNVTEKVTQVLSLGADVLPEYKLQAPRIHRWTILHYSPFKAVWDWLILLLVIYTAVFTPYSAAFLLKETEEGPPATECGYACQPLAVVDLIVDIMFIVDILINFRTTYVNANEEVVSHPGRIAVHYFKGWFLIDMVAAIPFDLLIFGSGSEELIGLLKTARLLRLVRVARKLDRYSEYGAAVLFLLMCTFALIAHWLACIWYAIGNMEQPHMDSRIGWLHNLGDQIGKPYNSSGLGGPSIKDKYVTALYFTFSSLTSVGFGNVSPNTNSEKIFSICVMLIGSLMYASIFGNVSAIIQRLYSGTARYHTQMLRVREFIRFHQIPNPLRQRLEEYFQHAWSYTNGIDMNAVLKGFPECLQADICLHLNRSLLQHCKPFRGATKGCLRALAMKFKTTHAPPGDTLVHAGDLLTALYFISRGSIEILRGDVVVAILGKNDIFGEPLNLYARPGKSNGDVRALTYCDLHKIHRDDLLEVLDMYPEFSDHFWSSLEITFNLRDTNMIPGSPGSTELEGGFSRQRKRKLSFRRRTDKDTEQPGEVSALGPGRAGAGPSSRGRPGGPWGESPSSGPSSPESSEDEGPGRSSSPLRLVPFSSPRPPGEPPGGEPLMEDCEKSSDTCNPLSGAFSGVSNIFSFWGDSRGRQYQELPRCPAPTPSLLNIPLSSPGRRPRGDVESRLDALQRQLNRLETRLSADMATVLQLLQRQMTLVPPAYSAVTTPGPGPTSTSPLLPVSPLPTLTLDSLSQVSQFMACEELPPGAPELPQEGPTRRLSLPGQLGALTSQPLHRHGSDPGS
In short: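 Thallium-flux (FluxOR) read-out on FDSS: fluorescence read 10 s before and 2 min after stimulation buffer. hERG-BacMam-transduced U2OS cells, compound exposure about 10 min. AC50 by standard Hill equation.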

[5] = molecular target: Luciferin 4-monooxygenase (Photinus pyralis) (UniProt P08659); assay: Biochemical firefly luciferase enzyme assay for NPC (AID 624030);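 also: purified P. pyralis luciferase at 10 nM with luciferin and ATP substrate; series mostly up to about 59 µM; nearly all actives have a fitted effect of over 70% in size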
Chain of Luciferin 4-monooxygenase (Photinus pyralis) (P08659 whole entry, looked up): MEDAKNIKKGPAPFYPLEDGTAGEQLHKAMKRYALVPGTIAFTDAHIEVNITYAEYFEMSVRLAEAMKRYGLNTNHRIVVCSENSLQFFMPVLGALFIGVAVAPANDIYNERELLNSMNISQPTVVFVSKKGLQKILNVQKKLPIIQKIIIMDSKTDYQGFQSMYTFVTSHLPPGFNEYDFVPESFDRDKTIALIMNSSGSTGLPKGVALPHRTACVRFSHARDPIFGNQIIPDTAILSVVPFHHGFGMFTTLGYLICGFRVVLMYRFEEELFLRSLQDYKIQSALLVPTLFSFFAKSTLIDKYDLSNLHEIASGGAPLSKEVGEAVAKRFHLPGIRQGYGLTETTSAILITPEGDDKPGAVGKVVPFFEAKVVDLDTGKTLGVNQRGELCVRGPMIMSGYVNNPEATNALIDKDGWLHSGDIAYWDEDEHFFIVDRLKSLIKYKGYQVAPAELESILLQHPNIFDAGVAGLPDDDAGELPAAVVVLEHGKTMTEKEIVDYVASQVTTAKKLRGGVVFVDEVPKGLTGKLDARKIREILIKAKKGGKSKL
In short: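 Direct inhibition of firefly luciferase enzyme (10 nM final, 50 mM Tris Acetate) assessed by luminescence within 5 minutes. Percent activity scaled between DMSO and PTC124 positive control, with concentration-effect curves classified by fit quality and response.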

[6] = S16 Schwann cell viability assay (CellTiter-Glo assay) (AID 624031);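 also: cellular ATP luminescence as a viability measure; series mostly up to about 58 µM; nearly all actives have a fitted effect of over 70% in size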
In short: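 Native S16 rat Schwann cells in DMEM/10% FBS without phenol red were incubated overnight, then exposed to compounds for 24 h at 37 °C/5% CO2. Viability was read as ATP luminescence (CellTiter-Glo), normalized to no-cell wells and DMSO (0%).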

[7] = S16 Schwann cell PMP22 intronic element firefly luciferase assay (AID 624032); also: nearly all actives have a fitted effect of over 30% in size; also: potency is read from the fitted curve at half-maximal effect
In short: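 Luciferase reporter of PMP22 intronic-element expression in stably transfected S16 rat Schwann cells, read by ONE-Glo luminescence after 24 h compound exposure at 37 C. Activity scaled between DMSO (0%) and positive-control PTC124; concentration-effect curves quality-classified.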

[8] = molecular target: Peroxisome proliferator-activated receptor gamma (Homo sapiens) (UniProt P37231); assay: qHTS assay for small molecule agonists of peroxisome proliferator-activated receptor gamma signaling (AID 588536; active = well fitted curve in the direction sought with a large enough effect in the signal ratio, with a control signal flat, not every such curve was filed as active; the % refers to the signal ratio)
Chain of Peroxisome proliferator-activated receptor gamma (Homo sapiens) (P37231 whole entry, looked up): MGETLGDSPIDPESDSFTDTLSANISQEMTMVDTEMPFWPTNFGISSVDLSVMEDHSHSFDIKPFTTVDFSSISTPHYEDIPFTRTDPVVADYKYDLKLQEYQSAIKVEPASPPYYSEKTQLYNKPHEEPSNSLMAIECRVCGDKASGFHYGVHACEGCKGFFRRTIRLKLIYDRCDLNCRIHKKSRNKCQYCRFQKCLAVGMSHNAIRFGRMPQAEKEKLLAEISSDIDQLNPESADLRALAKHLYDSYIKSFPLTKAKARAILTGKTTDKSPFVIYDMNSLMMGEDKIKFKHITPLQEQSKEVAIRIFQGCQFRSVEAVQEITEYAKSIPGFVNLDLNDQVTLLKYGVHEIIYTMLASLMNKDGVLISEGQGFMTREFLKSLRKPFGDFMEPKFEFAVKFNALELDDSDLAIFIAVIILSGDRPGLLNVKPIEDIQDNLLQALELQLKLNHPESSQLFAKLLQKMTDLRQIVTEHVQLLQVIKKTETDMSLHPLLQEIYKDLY
In short: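 Using GeneBLAzer HEK293 cells, response was quantified by CCF4 fluorescence and normalized between basal DMSO (0%) and rosiglitazone 2 uM (100%); curves yielded half-maximal stimulation concentration and efficacy.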

[9] = qHTS assay for small molecule agonists of retinoid X receptor alpha signaling (AID 588544); settings: HEK293T RXRa-UAS-bla, beta-lactamase reporter, 18 h; 530 nm emission
[10] = qHTS assay for small molecule antagonists of retinoid X receptor alpha signaling (AID 588546; active = well fitted inhibition curve with a large enough effect in the signal ratio, with a control signal flat, not every such curve was filed as active; the % refers to the signal ratio;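 also: cells stimulated with 9-cis-retinoic acid as agonist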); settings: HEK293T RXRa-UAS-bla, beta-lactamase ratio, antagonist mode; measured here: W530 green channel, cytotoxicity proxy
In short: (§1)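 Beta-lactamase reporter inhibition, read as CCF4 fluorescence ratio (ex 405, em 460/530 nm) after 2 h at RT. HEK293T UAS-bla cells, 2500/well, were stimulated with 9-cis-RA at 500 or 100 nM final alongside test compound for 18 h at 37 C.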

[11] = molecular target: Retinoic acid receptor RXR-alpha (Homo sapiens) (UniProt P19793); assay: as above; settings: HEK293T RXRa-UAS-bla, beta-lactamase ratio, antagonist mode
Chain of Retinoic acid receptor RXR-alpha (Homo sapiens) (P19793 whole entry, looked up): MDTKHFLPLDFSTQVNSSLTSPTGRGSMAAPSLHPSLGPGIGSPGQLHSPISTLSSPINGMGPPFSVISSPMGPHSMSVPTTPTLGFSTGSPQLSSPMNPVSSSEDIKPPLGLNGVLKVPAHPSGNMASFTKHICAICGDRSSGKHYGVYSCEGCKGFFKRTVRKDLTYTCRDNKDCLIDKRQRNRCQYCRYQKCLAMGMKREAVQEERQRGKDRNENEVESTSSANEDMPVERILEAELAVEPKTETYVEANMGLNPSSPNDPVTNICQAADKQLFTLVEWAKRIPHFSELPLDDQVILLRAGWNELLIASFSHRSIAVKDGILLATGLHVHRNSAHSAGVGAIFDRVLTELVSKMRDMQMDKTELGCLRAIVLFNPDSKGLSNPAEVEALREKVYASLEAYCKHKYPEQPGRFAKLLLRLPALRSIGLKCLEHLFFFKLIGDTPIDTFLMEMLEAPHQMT
In short: as §1

[12] = molecular target: Thyroid hormone receptor beta (Homo sapiens) (UniProt P10828); assay: qHTS assay for small molecule antagonists of thyroid hormone receptor beta signaling (AID 588547; active = well fitted inhibition curve with a large enough effect in the signal ratio, with a control signal flat, not every such curve was filed as active; the % refers to the signal ratio;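 also: cells stimulated with 0.4 nM T3 agonist during compound exposure; series mostly up to about 77 µM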); settings: TR-UAS-bla HEK293, beta-lactamase ratio, antagonist mode, 18 h
In short: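 Inhibition of T3-driven (0.4nM final) beta-lactamase reporter activity was measured over 0.59 nM to 92 uM compound after 18 h at 37 C. The cells were GripTite HEK293 TR-UAS-bla in charcoal/dextran-stripped serum, with CCF4 ratio read-out and IC50 from Hill fits.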

[13] = S16 Schwann cell PMP22 intronic element beta-lactamase assay (AID 624044; calls by dose curve; also: nearly all actives have a fitted effect of over 15% in size; also: potency is read from the fitted curve at half-maximal effect)
In short: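 Beta-lactamase reporter under a PMP22 intronic regulatory element in stable S16 rat Schwann cells; 24 h compound exposure. 460 nm blue signal normalized between DMSO (0%) and potassium clavulanate, with 535 nm FRET tracking viability; curves classed by r2 and response.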

[14] = molecular target: Vitamin D3 receptor (Homo sapiens) (UniProt P11473); assay: qHTS assay for small molecule antagonists of vitamin D receptor signaling (AID 588541; calls by dose curve; also: potency is read from the fitted curve at half-maximal effect)
In short: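 Antagonist-mode beta-lactamase reporter assay: HEK293T VDR-UAS-bla cells were exposed to titrated compound alongside 1-alpha,25-dihydroxyvitamin D3 at 3 nM final for 16 h. Values were normalized to the 50 nM agonist control and DMSO basal, with IC50 and efficacy from Hill equation fits.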

[15] = qHTS assay for small molecule antagonists of peroxisome proliferator-activated receptor delta signaling (AID 588535; active = well fitted inhibition curve with a large enough effect in the signal ratio, with a control signal flat, not every such curve was filed as active; the % refers to the signal ratio;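 as to max response: cells co-treated with a PPAR-delta agonist as stimulator during compound exposure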); settings: HEK293T PPARd-UAS-bla, beta-lactamase FRET ratio, 18 h; 460 nm channel
In short: (§2)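 Titrations were run on PPAR-delta-UAS-bla HEK293T cells in charcoal/dextran-stripped serum, incubated 18 h at 37 C. CCF4 fluorescence (460/530 nm) after 2 h RT; Hill equation yields IC50 and maximal response.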

[16] = molecular target: Peroxisome proliferator-activated receptor delta (Homo sapiens) (UniProt Q03181); assay: as above
Chain of Peroxisome proliferator-activated receptor delta (Homo sapiens) (Q03181 whole entry, looked up): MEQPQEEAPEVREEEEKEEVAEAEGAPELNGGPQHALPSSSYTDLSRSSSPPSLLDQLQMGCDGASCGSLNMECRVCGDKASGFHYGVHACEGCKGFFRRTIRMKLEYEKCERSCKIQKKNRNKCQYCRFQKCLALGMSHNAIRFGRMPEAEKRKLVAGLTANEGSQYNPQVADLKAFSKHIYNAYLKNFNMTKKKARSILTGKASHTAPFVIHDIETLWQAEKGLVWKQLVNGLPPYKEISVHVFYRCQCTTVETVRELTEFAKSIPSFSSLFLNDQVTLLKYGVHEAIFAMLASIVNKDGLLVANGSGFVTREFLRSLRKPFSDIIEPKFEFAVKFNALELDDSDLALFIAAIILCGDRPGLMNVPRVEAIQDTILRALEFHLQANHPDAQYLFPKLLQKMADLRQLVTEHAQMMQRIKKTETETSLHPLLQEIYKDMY
In short: as §2

[17] = molecular target: Glutaminase kidney isoform, mitochondrial (Homo sapiens) (UniProt O94925); assay: qHTS for Inhibitors of Glutaminase (GLS): LOPAC Validation (AID 624146); also: nearly all actives have a fitted effect of over 60% in size; also: potency is read from the fitted curve at half-maximal effect
In short: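 Two-point fluorescence kinetic (t0, 30 min RT) for hKGA; glutamate detected via glutamate oxidase–HRP–Amplex Red. Substrate: 1 mM L-glutamine solution; buffer 45 mM KH2PO4, pH 8.2.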

[18] = molecular target: Glucagon-like peptide 1 receptor (Homo sapiens) (UniProt P43220); assay: qHTS of GLP-1 Receptor Agonists: LOPAC Validation (AID 624148);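 also: luminescence from a luciferase reporter switched on by cAMP; higher luminescence signal means agonism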
In short: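 Agonism scored as increased luciferase luminescence driven by cAMP in HEK293 clones carrying GLP-1R. Cells settled 12 hours, received compound for 4-6 hr at 37 deg C, 5% CO2, and were read after 12 min detection reagent at RT.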

[19] = qHTS of Trypanosoma Brucei Inhibitors: LOPAC Validation (AID 624147)
In short: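 TbPYK + substrate in 50 mM TEA pH 7.2, 100 mM KCl, 10 mM MgCl2, 0.05% BSA, 0.01% Tween-20; cpd pinned; ADP 130 uM final; 45 min RT; Kinase-Glo Plus 10 min; luminescence endpoint.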

[20] = qHTS of Nrf2 Activators: LOPAC Validation (AID 624149)
In short: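 Luciferase signal from ARE activation, read with Steady-Glo after 30 min at room temperature. Compounds were pin-transferred onto AREc32_Fluc cells (1000/well, OPTI-MEM/5% FBS, seeded overnight) and left 24 hr at 37 deg C.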

Structure (SMILES)	Potency [1]	outcome [2]	outcome [3]	Potency [4]	Potency [5]	Potency [6]	Potency [7]	outcome [8]	max response [9]	max response [10]	max response [11]	activity change % (negative = inhibition) [12]	Potency [13]	Potency [14]	max response [15] [%]	outcome [16]	Potency [17]	outcome [18]	Potency [19]	Potency [20]
COCC(C)N(C(=O)CCl)c1c(C)csc1C (stereo not drawn)	inactive	inactive	inactive	inactive	inactive	inactive	inactive													
O=CC=O	inactive		inactive	inactive	inactive	inactive	inactive	inactive	-3.86%	5.31%	9.93% (inactive)	-1.9% (inactive)	inactive							
CCCSP(=O)(OCC)SCCC	inactive	inactive	inactive		inactive			inactive	-4.11%	-12.4%	-0.503% (inactive)	4.95% (inactive)		inactive						
COC1=CC(=O)O[C@@H](/C=C/c2ccccc2)C1	inactive	inactive	inactive	inactive				inactive		0.406%	18.3% (inactive)	-5.64% (inactive)		inactive						
CC(C)CCON=O	inactive	inactive	inactive	inactive		inactive	inactive	inactive	4.6%			-6.62% (inactive)	inactive	inactive	8.58	inactive				
O=C(O)c1cc[c]([Hg][Cl])cc1	inactive	inactive	inactive	inactive								-18.8% (inactive)		39.8 µM (active)			3.55 µM (active)	inactive		
NNC(N)=O	inactive	inactive	inactive	inactive				inactive	-3.29%			-12% (inactive)		inactive			inactive	inactive	inactive	inactive
O=[N+]([O-])c1ccc(F)c([N+](=O)[O-])c1		inactive		inactive	inactive	inactive	inactive	inactive		-4.46%	1.55% (inactive)	5.42% (inactive)		inactive						
C[C@H]1CCC[C@H](O)CCCCCc2cc(O)cc(O)c2C(=O)O1				inactive		inactive		inactive	13%	7.61%	-34.3% (inactive)		inactive							
CCCCCl	inactive	inactive	inactive			inactive	inactive	inactive	-0.522%	-8.74%	21% (inactive)		inactive	inactive	7.66	inactive				
O=C1CCO1	inactive	inactive	inactive	inactive	inactive	inactive	inactive	inactive	-0.599%	-9.31%	14.1% (inactive)	16.1% (inactive)	inactive	inactive	13.3	inactive				
O=C1C2CC=CCC2C(=O)N1SC(Cl)(Cl)Cl (stereo not drawn)		inactive	inactive	25.1 µM (active) and 28.2 µM (active)			12.8 µM (active)	inactive		-2.91%	15% (inactive)		22.4 µM (active)		55.5	inactive				
N#CN		inactive	inactive	inactive	inactive	inactive	inactive	inactive	4.27%	-6.13%	-9.07% (inactive)		inactive	inactive	20.7	inactive				
S=C=S	inactive	inactive	inactive	inactive	inactive	inactive	inactive	inactive	-8.91%	-8.84%	10.2% (inactive)	5.87% (inactive)	inactive	inactive						
ClCC1CO1 (stereo not drawn)	inactive	inactive				inactive	inactive	inactive	-12.3%	-5.61%	-1.88% (inactive)	1.74% (inactive)	inactive	inactive						
C[C@H]1CC[C@@H]2[C@@H](C)[C@H]3[C@H](C[C@H]4[C@@H]5CC=C6CC(O[C@@H]7O[C@H](CO)[C@H](O)[C@H](O[C@@H]8O[C@H](CO)[C@@H](O)[C@H](O)[C@H]8O)[C@H]7O[C@H]7O[C@@H](C)[C@H](O)[C@@H](O)[C@H]7O)CC[C@]6(C)[C@H]5CC[C@]34C)N2C1 (stereo partly drawn)	inactive	inactive			inactive		28.7 µM (active)							inactive						
O=C(O)C(Cl)(Cl)Cl		inactive	inactive	inactive	inactive	inactive	inactive	inactive	-1.61% and -5.9%	-1.09%	-6.5% (inactive)	2.2% (inactive) and 9.95% (inactive)	inactive	inactive	-10	inactive				
O=C1C[C@@H]2OCC=C3CN4CC[C@]56c7ccccc7N1[C@H]5[C@H]2[C@H]3C[C@H]46			inactive	14.1 µM (active)				inactive		7.39%	-7.88% (inactive)	0.757% (inactive)								
ClC1C(Cl)C(Cl)C(Cl)C(Cl)C1Cl (stereo not drawn)			inactive	inactive		inactive	inactive	inactive	-3.03% [middle of 4 runs]	-10.8% [middle of 4 runs]	-6.12% (inactive) [middle of 4 runs]	0.744% (inactive) [middle of 4 runs]	inactive			inactive				
